Screens: PubChem, National Center for Advancing Translational Sciences (NCATS)
Pf growth 48h: P. falciparum growth inhibition at 48 hours (one generation); P. falciparum luciferase growth in erythrocytes, 48 h; Potency, µM (highest dose often 28.7 µM), for the others: at the top dose activity change, negative = inhibition, actives largely listed as inhibitors; 5.9% of 310,000 active; note: potency is the fitted concentration of half-maximal effect; % is set by controls: 0 for no effect and ±100 for the full control effect
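Compounds are pin-transferred into medium, infected erythrocytes (2% hematocrit, 0.1% parasitemia final) are added, and plates sit one parasite generation at 37 C in 5% CO2. Detection reagent is then added and luminescence measured.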
CHX counter: counter-screen for Shiga toxin inhibitors: cycloheximide protein synthesis inhibition; cell reporter, cycloheximide protein synthesis inhibition counterscreen; max response, %; 12% of 300,000 active; AID 2314; in the data active = max response mostly above about 13%, no sharp cut-off; inactive = mostly below about 14%; note: read at 38.3 µM for the half of the compounds with a filed dose; 0% is about no effect
Pf growth 96h: P. falciparum growth inhibition at 96 hour, primary screen for plastid delayed-death inhibitors; P. falciparum luciferase reporter growth, 96 h; Potency, µM (doses to about 28.7 µM), without a hit: top-dose activity change, negative = inhibition, most hits filed as inhibitors; 6.9% of 320,000 active; AID 504834; note: potency is the fitted concentration of half-maximal effect; % is set by controls: 0 for no effect and ±100 for the full control effect
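Plates of compound plus infected erythrocytes (2% hematocrit, 0.05% parasitemia final) incubate 96 hours, 37 C, 5% CO2. Detection reagent added; reduced luminescence from the parasites' luciferase reporter flags inhibition.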
Shiga toxin inh: Shiga toxin inhibition; Vero cells, Shiga toxin protein synthesis inhibition reporter; inhibition, % at 38.7 µM; 9.2% of 290,000 active; AID 2315; in the data active = inhibition mostly above about 28%, no sharp cut-off; inactive = mostly below about 43%; note: 0% is about no effect
* = called active by the depositor; [ ] = dose if it differs, or a comment. Hits are enriched below; roughly 21% of the tested compounds scored in any of these assays. Unless noted, calls come from the whole dose curve; as a rule, active = well fitted inhibition curve with a large enough effect; inconclusive = small, poorly fitted or top-dose-only effect, or another doubt; inactive = no such curve, though single readings can be large or run the other way.

`CCN(CC)CCCNc1oc(-c2cccc(Cl)c2)nc1C#N` gave Pf growth 48h inconclusive, CHX counter -1, Pf growth 96h -10% and Shiga toxin inh -8.
For COCCNc1oc(-c2ccc(Cl)cc2)nc1C#N the results were Pf growth 48h 58%, CHX counter 38*, Pf growth 96h inconclusive and Shiga toxin inh 70*.
`Cc1cc(-c2nnc(SCC(=O)NC3CC3)n2C(C)C)cs1` gave Pf growth 48h 5%, CHX counter -1, Pf growth 96h 7% and Shiga toxin inh -12.
Screening CCN1CCN(C(=O)NCc2ccccc2)CC1 returned Pf growth 48h 12%, CHX counter -1, Pf growth 96h 24% and Shiga toxin inh -14.
For CCN(CC)CCOc1ccc2nc(N(C)C)sc2c1 the results were Pf growth 48h 12%, CHX counter 27*, Pf growth 96h 4% and Shiga toxin inh 32.
CN(C)c1ccc(/C=N/N2CCN(Cc3ccccc3Cl)CC2)cc1 was read as Pf growth 48h 5%, CHX counter 1, Pf growth 96h -2% and Shiga toxin inh 7.
`CCOc1cc(C(=O)N[C@@H](C)C(=O)N2CCC3(CC2)NCCc2[nH]cnc23)cc(OCC)c1OCC` gave Pf growth 48h inconclusive, CHX counter -1, Pf growth 96h 1% and Shiga toxin inh -7.
Brc1ccccc1-n1nnc(-c2cccnc2)n1 was read as Pf growth 48h 39%, CHX counter 29*, Pf growth 96h 4% and Shiga toxin inh 33.
O=C(c1ccccc1)N1CC(COc2ccccc2)OC(c2cccnc2)O1 (stereo unspecified) was read as Pf growth 48h 7%, CHX counter 16* and Shiga toxin inh 29.
Screening NC(=O)C1CC(=O)N(c2ccc(OCc3ccc(F)cc3)cc2)C1 (stereo unspecified) returned Pf growth 48h 125%, CHX counter 37*, Pf growth 96h 37% and Shiga toxin inh 94*.
Screening O=c1c(Cl)c(Cl)cnn1Cc1ccccc1Cl returned Pf growth 48h -1%, CHX counter -13, Pf growth 96h inconclusive and Shiga toxin inh -26.
COc1cccc(-c2nc(-c3ccc(Br)o3)no2)c1 was read as Pf growth 48h -87%, CHX counter 54*, Pf growth 96h inactive and Shiga toxin inh 108*.
CCCCC(=O)Nc1ccc(NC(=O)c2cnccn2)cn1 was read as Pf growth 48h 32%, CHX counter 25*, Pf growth 96h 9% and Shiga toxin inh 27.
For Cc1ccc(S(=O)(=O)Oc2ccc(C(c3c(C)[nH][nH]c3=O)c3c(C)[nH][nH]c3=O)cc2)cc1 the results were Pf growth 48h inconclusive, CHX counter -4 and Shiga toxin inh -26.
Cc1cc(CN2CCCC(N3CCc4ccccc4C3)C2)cc(C)c1O (stereo unspecified) was read as Pf growth 48h inconclusive, CHX counter -4, Pf growth 96h 10µM* and Shiga toxin inh -7.
Screening CCc1ccc(Nc2n[n+](-c3ccccc3)c(-c3cccc(C)c3)s2)cc1 returned Pf growth 48h inconclusive and Pf growth 96h 8.3µM*.
`CC(C)n1cnc2c(NCc3ccccc3)nc(NCCCO)nc21` gave CHX counter -4 and Shiga toxin inh -12.
CC(C(=O)N1CCN(C(=O)c2ccco2)CC1)N1C(=O)NC2(CCCCC2C)C1=O (stereo unspecified) was read as Pf growth 48h -5% and Pf growth 96h -22%.
COc1ccc2cc3cc(C(=O)NC4CC4)sc3nc2c1 was read as Pf growth 48h 21%, CHX counter 48*, Pf growth 96h -19% and Shiga toxin inh 57*.
`COc1ccc(NC(=O)Nc2nnc(C(C)C)s2)cc1` gave Pf growth 48h 84%, CHX counter 42*, Pf growth 96h 4% and Shiga toxin inh 62*.
For COc1ccccc1CC(=O)N(Cc1ccccc1)c1cccc(C)c1 the results were Pf growth 48h inconclusive, CHX counter 1, Pf growth 96h inconclusive and Shiga toxin inh 7.
`CN(C)c1ccc(NC(=O)c2ccc3nc[nH]c3c2)cc1` gave Pf growth 48h 61%, CHX counter 51*, Pf growth 96h 130% and Shiga toxin inh 138*.
`Cc1ccn2cc(-c3cccc(NC(=O)C(C)C)c3)nc2c1` gave Pf growth 48h 22%, CHX counter 23*, Pf growth 96h 21% and Shiga toxin inh 35.
`O=C(O)C1C2CCC(C2)C1C(=O)N1CCCC1` (stereo unspecified) gave Pf growth 48h 14%, CHX counter 1, Pf growth 96h -5% and Shiga toxin inh -5.
For CCN1CCN(c2ccc(NC(=O)c3cccnc3)cc2Cl)CC1 the results were Pf growth 48h 31%, CHX counter 11* and Shiga toxin inh 16.
`CC(C)c1ccc(-c2cc(C(=O)N3N=C(C(F)F)CC3(O)C(F)F)c3ccccc3n2)cc1` (stereo unspecified) gave Pf growth 48h inconclusive, CHX counter 23* and Shiga toxin inh 83*.
For CC1(C)CC(NC(=O)c2ccc(-c3ccc([N+](=O)[O-])cc3)o2)CC(C)(C)N1 the results were Pf growth 48h 10µM*, CHX counter 1, Pf growth 96h inconclusive and Shiga toxin inh 24.
For CCN(CC)S(=O)(=O)c1ccc(/C=C/C(=O)NC2CCCCC2)cc1 the results were Pf growth 48h inconclusive, CHX counter 6, Pf growth 96h 4.7µM* and Shiga toxin inh -8.
Screening CC(=O)c1ccc(-c2csc(N3CCC(C(N)=O)CC3)n2)cc1 returned Pf growth 48h 23% and Pf growth 96h 15%.
`CCCc1nnc(NC(=O)CCC(=O)N2CCN(CCOC(c3ccccc3)c3ccccc3)CC2)s1` gave Pf growth 48h 10µM*, CHX counter 1, Pf growth 96h inconclusive and Shiga toxin inh -19.
For C=C(C)CNC(=O)c1ccc2nc(Cc3ccc(OC)cc3)oc2c1 the results were Pf growth 48h 11%, CHX counter 39*, Pf growth 96h -5% and Shiga toxin inh 39*.
CN(C)C(=O)C1CCC(=O)N1Cc1cccs1 (stereo unspecified) was read as Pf growth 48h 25%, CHX counter 9, Pf growth 96h 45% and Shiga toxin inh 4.
`CC(NC(=O)COC(=O)CCc1ccccc1)c1ccccc1` (stereo unspecified) gave Pf growth 48h -6%, CHX counter -3, Pf growth 96h -3% and Shiga toxin inh 6.
CC1CCCCN1C(=O)CCS(=O)(=O)c1cccc2nonc12 (stereo unspecified) was read as Pf growth 48h 6%, CHX counter 34, Pf growth 96h inconclusive and Shiga toxin inh 29.
Screening CCOC(=O)N1CCc2[nH]c3ccc(C)cc3c2C1 returned Pf growth 48h 10%, CHX counter 6, Pf growth 96h -17% and Shiga toxin inh -4.
COc1ccc2oc(C(=O)NC(C)(C)C)c(C)c2c1 was read as Pf growth 48h 428%, CHX counter 49*, Pf growth 96h 366% and Shiga toxin inh 96*.
